# DT40 TDP1 CPT – growth inhibition of DT40 Tdp1-/-;hTDP1 cells with camptothecin (screen for TDP1 inhibitors); chicken DT40 Tdp1-/-;hTDP1 cells + 20 nM CPT, ATP luminescence, 48 h; Potency, µM (titrated, usually from 46.2 µM), for the others: top-dose activity change, negative = growth inhibition, most hits filed as inhibitors; actives 12% (n = 420,000); note: potency is the fitted concentration of half-maximal effect; nearly all actives have a fitted effect of over 55% in size
#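 Chicken DT40 Tdp1-/- cells complemented with human TDP1, 400 cells/well, exposed to compounds plus 20 nM camptothecin for at least 48 h at 37 C; viability read as ATP content by CellTiter-Glo luminescence.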
# HT1080 IDH1KD tx – toxicity to HT-1080 IDH1 knockdown cells (counter line); actives 2% (n = 360,000); HT-1080 IDH1 knockdown viability, ATP luminescence, 48 h; Potency, µM (series often up to 46.1 µM), inactives show top-dose activity, negative = toxicity, hits mostly cytotoxic;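 note: potency is the fitted concentration of half-maximal effect; 0% = DMSO wells and -100% = cell-free medium wells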
#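 % activity derives from luminescence (CellTiter-Glo), normalised to DMSO and no-cell wells. HT-1080-IDH1KD cells, 750/well, had 48 h compound exposure at 37 °C.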
# TDP1 cell noCPT – qHTS for Inhibitors of human tyrosyl-DNA phosphodiesterase 1 (TDP1): qHTS in cells in absence of CPT. AID 686978, 2013. DT40 Tdp1-/- hTDP1 cells, no CPT, ATP luminescence, 48 h. Potency, µM (highest dose often 46.2 µM), for inactives: at the highest dose activity change, negative = growth inhibition, usual class: inhibitors. actives 15% (n = 420,000); note: potency is the fitted concentration of half-maximal effect; nearly all actives have a fitted effect of over 55% in size
#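 Growth kinetics read by CellTiter-Glo luminescence after ≥48 hr at 37 °C. Cells: DT40 Tdp1-/- stably carrying human TDP1, 400 per well, compound exposure in the absence of CPT (DMSO vehicle).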
# HT1080-NT tox – kills 2HG-producing HT-1080-NT fibrosarcoma cells. actives 1.6% (n = 360,000). HT-1080-NT fibrosarcoma viability, CellTiter-Glo ATP luminescence, 48 h. Potency, µM (doses to about 46.1 µM), inactives show top-dose activity, negative = less viability, most hits filed as cytotoxic;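 note: NT is the 2HG producing partner of a matched IDH1 knockdown line; potency is the fitted concentration of half-maximal effect; 0% = DMSO-treated cells and -100% = media-only wells without cells; nearly all actives have a fitted effect of over 55% in size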
#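 Viability by CellTiter-Glo luminescence after 48 h compound exposure at 37C of HT-1080-NT cells (750/well, RPMI, 5% FBS). % activity scaled between DMSO wells and medium-only wells, then curve-fitted and categorized by curve class.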
# IL1B secr inh – inflammasome signaling inhibition, IL-1 beta readout; THP-1 LPS/ATP IL-1B secretion, AlphaLISA, 16 h; active compounds read low; activity change, % at 57.5 µM; actives 4.7% (n = 360,000); in the data active = activity change below about -50%; inconclusive = mostly about -30% to -49%
#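 THP-1 cells pretreated 1 hr with compounds (up to 57.5 uM final), then stimulated with LPS (250 ng/mL final) plus ATP (1.25 mM final); secreted IL-1B measured by AlphaLISA after 16 hr, decreased signal indicating inhibition.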
# * = called active by the depositor; ? = inconclusive; . = not tested or not shown; ! = not confirmed by another sample; [ ] = another dose, or the depositor's remark. Compounds with a hit are over-represented: about 19% of the library has one in this group of screens. Unless noted, calls come from the whole dose curve; as a rule, active = well fitted curve in the direction sought with a large enough effect; inconclusive = small, poorly fitted or top-dose-only effect, or another doubt; inactive = no such curve, though single readings can be large; an effect the other way counts as inactive or inconclusive. Unless noted, % is set by controls: 0 for no effect and ±100 for the full control effect.
SMILES,DT40 TDP1 CPT,HT1080 IDH1KD tx,TDP1 cell noCPT,HT1080-NT tox,IL1B secr inh
O=C(CN1CCN(S(=O)(=O)c2ccc(Br)cc2)CC1)c1ccc(O)c(O)c1,18µM*,-2%,7.3µM*,-2%,3
O=C(C[N+]12CCCc3cccc(c31)CCC2)c1ccc2ccccc2c1,5µM*,.,7.1µM*,.,.
CC1=C(C(=O)Nc2ccccc2C)C(c2ccccn2)n2nc(SCc3ccccc3F)nc2N1 (configuration not stated),6.5µM*,.,10µM*,.,.
O=C(/C=C/c1cccc([N+](=O)[O-])c1)Nc1ccc(Cl)cn1,?,4%,2.6µM*,4%,-8
CC(O)(c1ccc(F)c(F)c1)c1nc(-c2cccc(F)c2)cs1 (configuration not stated),?,?,?,?,20
COc1ccc(Cn2nnnc2CN(Cc2cc3cc(C)ccc3[nH]c2=O)C2CCCC2)cc1,12µM*,15%,11µM*,0%,-61*
COc1ccc(N2CCN(C(=O)c3cc(-c4cc(OC)ccc4OC)nc4ccccc34)CC2)cc1,23µM*,-19%,23µM*,-8%,16
C=CCN1C(=O)N/C(=C/c2ccccc2OCC(=O)Nc2ccc(F)cc2)C1=O,?,-3%,?,?,3
Cc1sc2nc(CN3CCOCC3)[nH]c(=S)c2c1C,?,-13%,?,1%,39
CCc1sc(C(C2C(=O)CC(C)(C)CC2=O)C2C(=O)CC(C)(C)CC2=O)cc1[N+](=O)[O-],4.1µM*,?,5.2µM*,-2%,-248*
CCCC(=O)C1=C(O)C(C(=O)OC)C(C)(C)CC1=Nc1ccc(OC)cc1 (configuration not stated),?,2%,21µM*,5%,-15
Cc1ccc(-c2nc(N)sc2-c2ccccc2)cc1C,?,-23%,?,-2%,?
Cc1cccc(N2CCN(C(=O)c3cc(COc4ccc(F)c(F)c4)on3)CC2)n1,3%,9%,1%,17%,9
CC(C)CCn1c(=O)c2sccc2n2c(CCCC(=O)Nc3ccc(F)c(Cl)c3)nnc12,-15%,.,?,.,.
CCCCn1c(N)c(N(Cc2ccccc2OC)C(=O)CCSC)c(=O)[nH]c1=O,7%,10%,-1%,7%,3
Cc1ccc(-c2cc(C(=O)Nc3ccccc3C(N)=O)c3ccccc3n2)o1,15µM*,-29%,10µM*,-24%,-22
O=C(NC1CCN(Cc2ccccc2)CC1)C1CCN(S(=O)(=O)c2cccc3cccnc23)CC1,18µM*,0%,15µM*,-7%,30
O=C(CSc1nc(O)c(C2CCCCC2)c(=O)[nH]1)Nc1ccc(F)cc1,-5%,0%,-8%,1%,-15
CC(CCc1ccccc1)NC(=O)C1CCCN(C(=O)c2cc3sccc3n2C)C1 (configuration not stated),18µM*,?,15µM*,-21%,-12
C/C(=N\NC(=O)c1cccc(F)c1)c1cccc(NC(=O)c2ccc(F)cc2)c1,-1%,-2%,-15%,-1%,-5
CC12CN3CCN(CC(C3)/C1=N\NC(=O)Nc1cccc(Cl)c1)C2,-2%,-1%,-3%,1%,-15
COC(=O)c1ccc(Nc2nnc(-c3ccc(C)c(S(=O)(=O)NCC4CCCO4)c3)c3ccccc23)cc1 (configuration not stated),23µM*,-16%,23µM*,-2%,-63*
COc1ccc2c(CNCCc3ccc(SC)cc3)c(C(=O)O)n(Cc3ccc(F)cc3)c2c1,16µM*,.,12µM*,.,.
COc1ccc(NC(=O)c2nc[nH]c2C(=O)N(C)CCO)cc1,-14%,11%,3%,-1%,-5
Cc1ccccc1C(=O)Nc1cccc(-c2ccc3nncn3n2)c1,23µM*,-18%,21µM*,-1%,59
SMILES,DT40 TDP1 CPT,HT1080 IDH1KD tx,TDP1 cell noCPT,HT1080-NT tox,IL1B secr inh
COc1cccc(C(=O)Nc2nc(C)cs2)c1,-18%,-1%,-13%,2%,-15
O=S(=O)(c1ccccc1Cl)N1CCCC(c2nc(-c3cccnc3)no2)C1 (configuration not stated),-12%,-1%,-23%,0%,-11
Cc1ccc(Nc2ccc(N3CCN(C(=O)c4ccc([N+](=O)[O-])cc4)CC3)nn2)cc1,?,.,23µM*,.,.
O=C(CCN1C(=O)/C(=C/c2ccc(F)cc2)SC1=S)Nc1cccnc1,2%,22%,-6%,7%,-19
CCOc1ccc(NS(=O)(=O)c2ccc3c4c(cccc24)C(=O)N3)cc1,16µM*,.,?,.,.
COc1ccc(/C=N/N(Cc2ccccc2)c2ccccc2)cc1O,?,23µM*,?,15µM*,-86*
CC12CCC3C(CC3(C)C)C(C)(CCC1=O)O2 (configuration not stated),-3%,.,2%,.,.
CCN1CCCC1CNC(=O)C(=O)NC(C)C (configuration not stated),9%,5%,1%,17%,17
CC(=O)Nc1ccc(S(=O)(=O)O)c2cc(S(=O)(=O)O)c(N=Nc3ccc(N=Nc4ccc(S(=O)(=O)O)cc4)c4ccc(S(=O)(=O)O)cc34)c(O)c12,8.9µM*,.,13µM*,.,.
COc1ccc(C(=O)N2N=C(c3ccc(NS(C)(=O)=O)cc3)CC2c2cccs2)cc1 (configuration not stated),-17%,-28%,?,-14%,-20
CCOc1ccc(OCCN2CCCCC2)cc1,-26%,5%,-15%,13%,0
COc1ccc(-n2c(=O)c(-c3cccc(F)c3)nc3cncnc32)cc1,-1%,.,2%,.,.
COC(=O)[C@]1(Cc2ccccc2)N[C@H](CN(C)S(=O)(=O)c2ccc(F)cc2)[C@@H]2C(=O)N(C)C(=O)[C@@H]21,-5%,2%,-4%,6%,6
COc1ccc(-c2csc(NC(=S)NC(=O)c3cccs3)n2)cc1OC,15µM*,-28%,12µM*,-24%,-16
CC(C)n1cc(/C=N/Nc2ccc(C(=O)O)cc2)c2ccccc21,0%,-17%,2%,-10%,41
O/N=C(/C[n+]1cccc(Br)c1)c1ccc2ccccc2c1,?,.,13µM*,.,.
COC(=O)CC/C(O)=C1\C(=O)CC(C)(C)CC1=Nc1ccccc1OC,23µM*,?,?,-17%,8
CCOC(=O)c1ccc(NC(=O)CCc2c(C)nc3c(-c4ccc(F)cc4)c(C)nn3c2C)cc1,-25%,.,-3%,.,.
CCOC(=O)Nc1ccc2c(c1)N(C(=O)CN1CCN(CCO)CC1)c1ccccc1CC2,-22%,9%,-13%,5%,-18
Cc1ccc(O)c(-c2cc(-c3cccc(F)c3)n[nH]2)c1,?,-1%,?,1%,-12
NC(=O)C1CCN(C(=O)N2c3ccccc3Sc3ccccc32)CC1,-12%,14%,-28%,-21%,?

# Screens as filed in PubChem.
